This is part of a sample that, as a whole, favours compounds with a hit. Of some 79,000 tested, about 15% had one in any assay. Values without a mark were called inactive. Calls of active or inactive are those of the source. Rule as the data show it: active = growth inhibition above about 70%; inactive = the rest.
Assays:
[1] = NCI Yeast Anticancer Drug Screen. Data for the rad50 strain (AID 155);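 also: 0% = growth of vehicle-only cultures of the same strain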; settings: S. cerevisiae rad50 strain growth inhibition, hits give high values
Outline: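 Inhibition values express reduced yeast growth in compound-treated cultures relative to vehicle-treated controls.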

[2] = NCI Yeast Anticancer Drug Screen. Data for the mec2-1 strain (AID 157); settings: S. cerevisiae mec2-1 strain, hits give high values
Outline: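 Compounds were applied to mec2-1 yeast cells. Their growth was then compared with that of vehicle-treated cultures to give growth inhibition.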

[3] = NCI Yeast Anticancer Drug Screen. Data for the sgs1 mgt1 strain (AID 161);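 also: 0% = growth of cultures given vehicle only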; settings: S. cerevisiae sgs1 mgt1 strain, hits give high values
Outline: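 This yeast growth screen uses a strain with defined DNA-repair lesions; compound-treated growth is compared with vehicle-treated growth.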

[4] = NCI Yeast Anticancer Drug Screen. Data for the cln2 rad14 strain (AID 165);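 also: 0% = growth equal to vehicle treated cultures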; settings: S. cerevisiae cln2 rad14 strain, hits give high values
Outline: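 Strain: cln2 rad14 yeast, altered in cell cycle control and DNA damage repair. Read-out: growth inhibition vs vehicle.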

[5] = NCI Yeast Anticancer Drug Screen. Data for the bub3 strain (AID 167); settings: S. cerevisiae bub3 mutant strain, hits give high values
Outline: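 Steps: expose the mutant yeast strain to compound; grow alongside vehicle-treated cultures; measure growth; express inhibition against the vehicle cultures.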

[6] = NCI Yeast Anticancer Drug Screen. Data for the mlh1 rad18 strain (AID 175); settings: S. cerevisiae mlh1 rad18 strain growth inhibition, hits give high values
Outline: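 A repair-deficient yeast strain is exposed to test compound, and growth is scored relative to vehicle-treated controls.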

[7] = at 5.0 µM (retest, dose inferred, filed as 0.5)
[8] = at 50.0 µM (retest, dose inferred, filed as 5.0)

Structure (SMILES) | growth inhibition [1, 7] [%] | growth inhibition [1, 8] | growth inhibition ([1]; at 50.0 µM) | growth inhibition [2, 7] [%] | growth inhibition [2, 8] | growth inhibition ([2]; at 50.0 µM) | growth inhibition [3, 7] [%] | growth inhibition [3, 8] | growth inhibition ([3]; at 50.0 µM) | growth inhibition [4, 7] [%] | growth inhibition [4, 8] | growth inhibition ([4]; at 50.0 µM) | growth inhibition [5, 7] [%] | growth inhibition [5, 8] | growth inhibition ([5]; at 50.0 µM) | growth inhibition [6, 7] [%] | growth inhibition [6, 8] | growth inhibition ([6]; at 50.0 µM)
Cc1cc(SC#N)cc(C)c1O | 6 | 65% | 82% (active) | -3 | 47% | 63.1% | -1 | 45% | 74% (active) | 32 | 69% | 49% | -4 | 63% | 78.9% (active) | -5 | 81% (active) | 83.5% (active)
c1cc[c]([Sn]([NH]c2ncnc3[nH]cnc23)([NH]c2ncnc3[nH]cnc23)[c]2ccccc2)cc1 | -10 | 93% (active) | 71% (active) | -6 | 95% (active) | 47.6% | 2 | 96% (active) | 58.3% | -2 | 73% (active) | 29.4% | -4 | 95% (active) | 57.4% | -7 | 94% (active) | 89.2% (active)
Cc1cc(N)c2c(c1O)C(=O)c1ccccc1C2=O | -2 | 47% | 7.5% | -1 | 26% | 7.35% | -5 | 39% | -0.6% | 0 | 21% | 25.1% | -5 | 42% | 20.8% | -3 | 47% | 18.2%
CCC(c1cccc(O)c1)C(CC)c1cccc(O)c1 (stereo not given) | 28 | 55% | 57.2% | 19 | 67% | 60.9% | 51 | 76% (active) | 39.4% | 50 | 74% (active) | 48.9% | 59 | 88% (active) | 66.3% | 17 | 55% | 92.8% (active)
N#Cc1ccc([N+](=O)[O-])o1 | 11 | 97% (active) | 96.2% (active) | 1 | 98% (active) | 99% (active) | 9 | 93% (active) | 96.2% (active) | 8 | 59% | 62.8% | 7 | 92% (active) | 97.7% (active) | 15 | 99% (active) | 97.9% (active)
C1=C(c2ccccc2)C(c2ccc(OCCN3CCCCC3)cc2)Oc2ccccc21 (stereo not given) | 39 | 99% (active) | 99.3% (active) | 9 | 99% (active) | 99.5% (active) | 24 | 99% (active) | 97.5% (active) | 25 | 99% (active) | 98.1% (active) | 35 | 99% (active) | 98.8% (active) | 16 | 99% (active) | 99.5% (active)
COc1ccc(C(=O)Oc2c(Br)cc(Br)cc2Br)cc1 | 4 | -3% | 14.2% | 3 | -3% | 12.7% | 8 | 10% | 1.9% | -1 | -30% | -6.5% | 7 | 5% | 87.8% (active) | 1 | 2% | 7.75%
COc1ccc([C@H]2c3cc4c(cc3OC(O)(CO)[C@H]2C(=O)O)OCO4)c(OC)c1 (stereo not given in full) (tested in a mixture with another compound) | 9 | 63% | 57% | 15 | 48% | 48.4% | 0 | 44% | 44.1% | 0 | 35% | 28% | -5 | 76% (active) | 54.5% | 6 | 86% (active) | 80.5% (active)
Nc1ccc(Cc2ccc(Cl)cc2)cc1 | -156 | 93% (active) | 99.2% (active) | -51 | 96% (active) | 99% (active) | -66 | 95% (active) | 99.3% (active) | -60 | 94% (active) | 97.9% (active) | -66 | 95% (active) | 98.8% (active) | -129 | 95% (active) | 99.2% (active)
CCCCNC(C)(C)COC(=O)/C=C/c1ccc(OCCCC)cc1 | 6 | 79% (active) | 89.2% (active) | -2 | 47% | 56.2% | 3 | 86% (active) | 75.8% (active) | 3 | 79% (active) | 80% (active) | 4 | 75% (active) | 86.6% (active) | 0 | 81% (active) | 89.2% (active)
